EPAC2 agonist = qHTS for Agonist of cAMP-regulated guanine nucleotide exchange factor 4 (EPAC2): primary screen; Rap guanine nucleotide exchange factor 4 (Homo sapiens), Q8WZA2; EPAC2 activation, biochemical qHTS; response scale: 100% = 6.5 mM cAMP response; Potency, µM (titrated, usually from 154 µM), actives largely listed as activators; 360,000 compounds, 0.079% hits; AID 720711, 2013; also: nearly all actives have a fitted effect of over 50% in size
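Fluorescence exchange assay: 100 nM EPAC2 with 250 nM RAP1B-BODIPY-GDP and 50 uM GDP; compounds tested as a concentration-titration series (qHTS). Loss of Rap1-bound BODIPY-GDP fluorescence read at 480/540 nm; data normalized to 6.5 mM cAMP.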
EPAC1 antag = qHTS for Antagonist of cAMP-regulated guanine nucleotide exchange factor 3 (EPAC1): primary screen; EPAC1 GEF assay, Rap1b-BODIPY-GDP exchange fluorescence; Potency, µM (series often up to 115 µM), usual class: inhibitors; AID 720709, 2013; 360,000 compounds, 0.14% hits; Rap guanine nucleotide exchange factor 3 (Homo sapiens), O95398; also: nearly all actives have a fitted effect of over 50% in size
TSHR antagonist = Antagonists of the Thyroid Stimulating Hormone Receptor: HTS campaign; 330,000 compounds, 0.2% hits; Thyrotropin receptor (Homo sapiens), P16473; TSHR-expressing cells, TSH-stimulated cAMP HTRF, 2 h; active compounds read low; activity change, negative = inhibition, % at 11.5 µM;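 active = activity change below a set negative limit, meaning inhibition stronger than a set level, cut at about -70% in these data; inconclusive = activity change between two set negative limits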
Target sequence (P16473 whole entry, looked up): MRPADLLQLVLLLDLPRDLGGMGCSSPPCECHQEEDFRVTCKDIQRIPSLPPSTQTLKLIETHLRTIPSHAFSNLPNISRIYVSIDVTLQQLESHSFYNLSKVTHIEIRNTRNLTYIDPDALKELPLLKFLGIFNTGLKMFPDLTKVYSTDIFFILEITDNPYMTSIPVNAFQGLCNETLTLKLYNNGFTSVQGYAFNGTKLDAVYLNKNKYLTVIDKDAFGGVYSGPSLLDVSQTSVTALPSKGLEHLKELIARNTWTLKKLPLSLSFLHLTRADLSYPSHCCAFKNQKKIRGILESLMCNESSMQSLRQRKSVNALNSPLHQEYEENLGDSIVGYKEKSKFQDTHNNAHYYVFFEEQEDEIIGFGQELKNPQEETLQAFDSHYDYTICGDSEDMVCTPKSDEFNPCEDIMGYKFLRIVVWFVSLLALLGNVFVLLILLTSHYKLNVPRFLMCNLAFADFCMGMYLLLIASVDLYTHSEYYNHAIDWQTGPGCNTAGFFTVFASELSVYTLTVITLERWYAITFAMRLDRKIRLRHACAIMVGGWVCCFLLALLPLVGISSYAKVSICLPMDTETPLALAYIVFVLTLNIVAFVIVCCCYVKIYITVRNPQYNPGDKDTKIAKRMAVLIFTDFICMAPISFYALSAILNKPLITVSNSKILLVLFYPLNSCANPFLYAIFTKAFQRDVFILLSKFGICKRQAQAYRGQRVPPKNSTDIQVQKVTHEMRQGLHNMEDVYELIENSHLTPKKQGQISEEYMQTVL
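Cell-based HTRF cAMP assay; TSHR cells + compound, TSH EC80 (4nM final), 2 h, 37 deg C. Lysis with anti-cAMP cryptate and cAMP-d2, 30 min RT, read 665/620 nm.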
PTHR1 ag = qHTS for PTHR1 Agonists: Primary Screen. Parathyroid hormone/parathyroid hormone-related peptide receptor (Homo sapiens), Q03431. HEK293 GP2 PTHR1 cells, GloSensor cAMP luminescence, 1 h. 410,000 compounds, 0.075% hits. Potency, µM (top dose mostly 115 µM), actives largely listed as activators; also: nearly all actives have a fitted effect of over 55% in size
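HEK-293-derived GP2 cells expressing PTHR1 and a GloSensor cAMP reporter, 3,000/well, plated overnight, given luciferin plus IBMX (each 0.5 mM as added) for 1 h at 37 °C, then compound for 1 h at 37 °C. Luminescence was read after 15 min at room temperature.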
EPAC1 ag = qHTS for Agonist of cAMP-regulated guanine nucleotide exchange factor 3 (EPAC1): primary screen | Rap guanine nucleotide exchange factor 3 (Homo sapiens), O95398 | EPAC1 agonist qHTS, biochemical assay; response scale: 100% = response to 6.5 mM cAMP | Potency, µM (doses to about 154 µM), usual class: activators | 360,000 compounds, 0.073% hits; also: nearly all actives have a fitted effect of over 60% in size
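Normalized to 6.5 mM cAMP, activity reflects EPAC1-catalysed release of BODIPY-GDP from Rap1B, followed kinetically over 30 min at 480 nm excitation, 540 nm emission. Reaction contained 100 nM EPAC1, 250 nM Rap1B-BODIPY-GDP, 50 uM GDP.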
EPAC2 antag = qHTS for Antagonist of cAMP-regulated guanine nucleotide exchange factor 2 (EPAC2): primary screen; Rap guanine nucleotide exchange factor 4 (Homo sapiens), Q8WZA2; EPAC2 GEF exchange of Rap1B-BODIPY-GDP, fluorescence; Potency, µM (top dose mostly 114 µM), actives largely listed as inhibitors; 360,000 compounds, 0.18% hits; also: nearly all actives have a fitted effect of over 45% in size
Large screens that a line does not name were inactive. Rows were chosen to be rich in hits. Some 0.5% of all compounds tested hit in one or more screens of this group. Unless noted, calls follow the shape of the dose curve; as a rule, active = well fitted curve in the direction sought with a large enough effect; inconclusive = small, poorly fitted or top-dose-only effect, or another doubt; inactive = no such curve, though single readings can be large; an effect the other way counts as inactive or inconclusive.

O=C1CSC(=S)N1/N=C/c1cc(Br)ccc1O	none (no result: EPAC2 agonist, EPAC1 antag, PTHR1 ag, EPAC1 ag, EPAC2 antag)
Cc1cccc(NC(=O)CN2C(=O)N/C(=C\c3ccccc3OCc3ccc(C(=O)O)cc3)C2=O)c1	EPAC1 antag 28µM
CCC(=O)NC1=C(NC(C)c2ccccc2)C(=O)c2ccccc2C1=O (stereo not drawn)	none
COc1ccc(N(C(=O)c2snc(C(N)=O)c2N)C(C(=O)NC2CCCC2)c2cccs2)cc1OC (stereo not drawn)	EPAC1 antag 50.1µM
CC1(C)CC[C@]2(C(=O)O)CC[C@]3(C)C(=CC[C@@H]4[C@@]5(C)CC[C@H](O[C@@H]6O[C@H](C(=O)O)[C@@H](O)[C@H](O[C@@H]7OC[C@H](O)[C@H](O)[C@H]7O)[C@H]6O)C(C)(C)[C@@H]5CC[C@]43C)[C@@H]2C1	EPAC1 antag 50µM, TSHR antagonist inconclusive
COc1ccc(CCC(=O)Nc2c(-c3ccc(N(C)C)cc3)[nH][nH]c2=O)cc1	EPAC2 agonist inconclusive, EPAC1 antag 50.1µM (no result: TSHR antagonist)
O=C(/C=C\c1ccc2c(c1)OCO2)NC1CC(=O)N(c2ccc(F)cc2)C1 (stereo not drawn)	none (no result: EPAC2 agonist, EPAC1 antag, TSHR antagonist, EPAC1 ag, EPAC2 antag)
O=c1cc(-c2ccccc2Cl)oc2c(NS(=O)(=O)c3cc(Cl)cc(Cl)c3O)ccc(O)c12	EPAC1 antag 35µM, TSHR antagonist inconclusive, EPAC2 antag 28µM
Oc1[nH]c2ccc(Br)cc2c1N=Nc1ccc(F)cc1	EPAC1 antag inconclusive, EPAC2 antag 70.8µM
COc1cc(/C=N/Nc2ccc(Cl)c(C(=O)O)c2)ccc1OC(=O)c1ccco1	EPAC1 antag inconclusive
COc1ccc(NS(=O)(=O)c2cn(C)cn2)cc1Cl	TSHR antagonist -142
Cc1cccc(NC(=O)c2ccc(S(=O)(=O)N3CCCCC3)cc2)c1	none
Cc1ccc(NC(=O)CSCC(=O)NCCc2ccccc2)c(C)c1	none
CN(C)c1ccc(NC(=O)C2C3C=CC(C3)C2C(=O)O)cc1 (stereo not drawn)	TSHR antagonist -89.3
Cc1nc2ccc(NC(=O)c3cc([N+](=O)[O-])cc([N+](=O)[O-])c3Cl)cc2s1	TSHR antagonist -76.2
COc1cc(N(C)C)ccc1[C@]1(O)C(=O)N(C)c2ccc(Br)cc21	none (no result: TSHR antagonist)
O=C(CN1C(=O)N/C(=C\c2ccccc2OCc2ccc(C(=O)O)cc2)C1=O)Nc1ccc(F)cc1	EPAC1 antag inconclusive
O=S1(=O)C=C(Oc2ccc3ccccc3c2)c2ccccc21	EPAC2 antag 25µM
N=C1/C(=C\c2coc3ccc(O)cc3c2=O)C(=O)N=C2SC=CN12	EPAC2 agonist 63µM, EPAC1 ag 89µM
COc1ccc(-n2c(C)cc(C(=O)COC(=O)c3ccc(O)cc3O)c2C)cc1	TSHR antagonist -73.5
CC(=O)Nc1cc(OC(C)=O)c2nonc2c1OC(C)=O	EPAC1 antag inconclusive, TSHR antagonist -74.4
O=C1NC(=S)S/C1=C\C=C\c1ccc([N+](=O)[O-])o1	EPAC1 antag 56.2µM, EPAC2 antag 50.1µM
O=C1NN(c2cccc(Br)c2)C(=O)/C1=C/c1ccc(-c2cc([N+](=O)[O-])ccc2O)o1	EPAC2 antag 39.8µM
O=C1c2cccc3cc([N+](=O)[O-])cc(c23)C(=O)N1CCN1CCCC1	none
C[C@@H]1CCCCO[C@@H](CN(C)Cc2ccc(Cl)c(Cl)c2)[C@@H](C)CN([C@H](C)CO)C(=O)c2cc(NC(=O)CCC(F)(F)F)ccc2O1	none (no result: TSHR antagonist)
CCN(c1cccc(C)c1)S(=O)(=O)c1cn(CC(=O)OC)c2ccc([N+](=O)[O-])cc12	TSHR antagonist -130.4
Cc1ccc(-c2csc(NC(=O)c3cc([N+](=O)[O-])ccc3N3CCOCC3)n2)cc1	none
COc1nc(C)cc(C)c1S(=O)(=O)c1ccccc1C	EPAC2 antag 12.6µM
CCc1ccc(C2c3c(-c4cc(C)ccc4O)n[nH]c3C(=O)N2Cc2cccnc2)cc1 (stereo not drawn)	none (no result: EPAC2 agonist, EPAC1 antag, TSHR antagonist, EPAC1 ag, EPAC2 antag)
CCC(C)Oc1nc2c(c(=O)n(C)c(=O)n2C)n1C (stereo not drawn)	none
COc1cc(Br)cc(C(=O)N2CCc3ccccc32)c1OC	EPAC2 antag 35.5µM (no result: TSHR antagonist)
CCN1CCN(CCCNC(=O)c2cc3c(=O)n(C)c4ccccc4c3s2)CC1	none (no result: EPAC2 agonist, EPAC1 antag, TSHR antagonist, EPAC1 ag, EPAC2 antag)
CCCNc1c(NS(=O)(=O)c2ccc(Br)cc2)c(=O)oc2ccccc12	TSHR antagonist -146.7
Cc1ccc(CNC(=O)CCNC(=O)N2CCn3c2nc2ccccc23)cc1	TSHR antagonist -110.8
CCOC(=O)CC1(C)Sc2ccccc2N1S(=O)(=O)c1ccc(C)cc1 (stereo not drawn)	EPAC2 antag inconclusive (no result: TSHR antagonist)
CC1(c2ccccc2)CC(C)(C)N(C(N)=O)c2ccccc21 (stereo not drawn)	none
CC[C@]12C(=O)N(C)C[C@H]([C@@H]3C(=O)N(Cc4ccccc4)C(=O)[C@@H]31)N2C(=O)c1ccc(Br)cc1	none (no result: TSHR antagonist)
COc1cc(NC(=S)NCCC(c2ccccc2)c2ccccc2)cc(OC)c1	EPAC1 ag 89.1µM
Cc1ccc(CCNC(=O)CN2C(=O)COc3ccc(S(=O)(=O)N4CCC(C)CC4)cc32)cc1	TSHR antagonist -136.4
O=C(N/N=C/c1ccc(F)cc1)c1cc(-c2ccco2)nc2ccccc12	EPAC1 antag 79.4µM
COc1ccc2nc(-c3ccccc3)nc(SCC(=O)NCC3CCCO3)c2c1 (stereo not drawn)	none
NC(=O)c1ccc(C[C@H](C(=O)O)N2C(=O)c3ccc(C(=O)O)cc3C2=O)cc1	none (no result: EPAC2 agonist, EPAC1 antag, PTHR1 ag, EPAC1 ag, EPAC2 antag)
COCc1cc(C)nc2c1C(=O)NC(c1ccc(F)cc1)N2Cc1ccccc1 (stereo not drawn)	none (no result: EPAC2 agonist, EPAC1 antag, TSHR antagonist, EPAC1 ag, EPAC2 antag)
COc1ccc(CCn2c(O)cc3nn(-c4nc5ccccc5s4)c(=O)c-3c2C)cc1	EPAC1 antag 50µM
CN(C)c1ccc(/C=C(/C(=O)c2ccc(Cl)cc2Cl)n2cncn2)cc1	EPAC2 agonist 44.7µM, EPAC1 ag 100µM
CCN(CC)S(=O)(=O)c1ccc2c(c1)N(CC(=O)NCCCN1CC(C)CC(C)C1)C(=O)CO2 (stereo not drawn)	none
CCOc1ccc(NC(=O)CCCNC(=O)Cn2cnc3sc(C)c(C)c3c2=O)cc1	none
COc1ccc(N)c2c1C(=O)c1ccccc1C2=O	none
O=c1cc(CSc2ccc(Cl)cc2)[nH]c2[nH]n(-c3ccccc3)c(=O)c12	EPAC1 antag inconclusive
Cc1ccc2oc(C(=O)N3CCCCCC3)c(C)c2c1	TSHR antagonist inconclusive, EPAC2 antag 56µM
CCOC(=O)[C@H]1[C@H]2COc3ccc(C)cc3[C@@H]2N2C(=O)c3ccc(C)cc3NC(=O)[C@@]12C	EPAC2 agonist 79µM, EPAC1 ag inconclusive
CCCCOc1ccc(Cn2c(=O)sc3ccccc32)cc1	none (no result: EPAC2 agonist, EPAC1 antag, TSHR antagonist, EPAC1 ag, EPAC2 antag)

High-throughput results as filed in PubChem.
